rTrxR1 inhibitor: rat TrxR1 inhibition | O89049 | recombinant rTrxR1, NADPH fluorescence consumption, selenite substrate | Potency, µM (titrated, usually from 114 µM), most hits filed as inhibitors | 1% of 390,000 active | AID 588453; also: nearly all actives have a fitted effect of over 65% in size
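Rat TrxR1 (90 nM in the dispensed reagent) was pre-reduced with 400 uM NADPH for 5 min at room temperature, then incubated with compound for 15 min. After 400 uM selenite was added, NADPH fluorescence (Ex 340/Em 450 nm) was followed for 8 min.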
VDR inhibitor: inhibitors of human vitamin D receptor. AID 504847. 0.93% of 400,000 active. Potency, µM, most hits filed as inhibitors. VDR-SRC2-3 peptide fluorescence polarization, 2 h. P11473
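FP read-out; VDR + SRC2-3 coactivator peptide; 23 nl compound by pintool; 2 h RT incubation; reagents held at 4 deg C, protected from light.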
KAT2A inh: inhibitors of human GCN5L2 histone acetyltransferase; GCN5L2 HAT assay, ThioGlo1 CoA-SH fluorescence; Potency, µM (highest dose often 58.9 µM), most hits filed as inhibitors; Q92830; 0.21% of 390,000 active
Target sequence (Q92830 whole entry, looked up): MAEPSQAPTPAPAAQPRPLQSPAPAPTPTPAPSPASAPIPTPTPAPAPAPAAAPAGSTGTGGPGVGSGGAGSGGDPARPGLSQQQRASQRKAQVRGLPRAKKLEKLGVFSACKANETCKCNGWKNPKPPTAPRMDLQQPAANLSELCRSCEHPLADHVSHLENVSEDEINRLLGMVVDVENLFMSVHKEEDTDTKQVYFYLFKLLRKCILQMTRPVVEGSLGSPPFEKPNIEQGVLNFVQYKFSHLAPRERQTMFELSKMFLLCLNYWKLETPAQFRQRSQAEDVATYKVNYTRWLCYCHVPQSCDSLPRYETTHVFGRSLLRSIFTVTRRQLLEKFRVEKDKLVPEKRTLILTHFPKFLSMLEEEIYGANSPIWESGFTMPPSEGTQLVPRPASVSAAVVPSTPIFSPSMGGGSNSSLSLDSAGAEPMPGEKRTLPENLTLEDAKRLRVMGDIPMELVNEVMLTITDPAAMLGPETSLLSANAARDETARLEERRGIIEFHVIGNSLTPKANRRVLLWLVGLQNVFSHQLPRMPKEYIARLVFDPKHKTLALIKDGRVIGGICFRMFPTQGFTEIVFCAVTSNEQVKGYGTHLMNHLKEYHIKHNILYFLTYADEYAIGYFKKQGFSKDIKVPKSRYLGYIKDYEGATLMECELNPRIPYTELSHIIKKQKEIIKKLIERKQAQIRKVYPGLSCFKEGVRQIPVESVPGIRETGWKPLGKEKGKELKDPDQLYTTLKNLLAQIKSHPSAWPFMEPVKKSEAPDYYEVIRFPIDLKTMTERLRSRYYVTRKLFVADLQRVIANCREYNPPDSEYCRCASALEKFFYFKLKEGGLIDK
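Preincubate 20nM GCN5L2 with compound 15 min, RT → add 50uM ThioGlo1 + 75uM H3(1-25) + 70uM acetyl-CoA → read fluorescence 0 and 20 min. Primary qHTS; fluorescent artifacts likely.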
TrxR1 substrate: rat thioredoxin reductase 1 substrate activity | O89049 | purified TrxR1 substrate turnover, NADPH consumption readout | Potency, µM (series often up to 114 µM) | 0.01% of 390,000 active; also: nearly all actives have a fitted effect of over 50% in size
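Rat TrxR1, dispensed at 90 nM, was prereduced with 400 uM NADPH (final) for 5 min at ~22 deg C, then incubated with compound 15 min before 400 uM selenite. A first-read NADPH fluorescence drop versus no-compound background flagged substrates.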
Sfp inh: Sfp phosphopantetheinyl transferase inhibition | Q9F4F7 | Biochemical Sfp PPTase activity, qHTS | Potency, µM, actives largely listed as inhibitors | 3.5% of 310,000 active;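 also: the enzyme is Sfp with the accession as filed and its product quenches rhodamine fluorescence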
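Fluorescence-quenching assay with 15 nM Sfp, 5 uM rhodamine-CoA and 12.5 uM BHQ-2-labelled ybbR peptide in pH 7.6 Hepes/MgCl2 buffer. Enzyme was pre-incubated with compound for 15 min at room temperature. Rate was taken from the 30-min fluorescence change (525/598 nm).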
GLS inhibitor: inhibitors of human glutaminase (GLS); O94925; 0.21% of 410,000 active; Potency, µM (highest dose often 45.5 µM), usual class: inhibitors; GLS enzymatic activity, qHTS titration; AID 624170
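hKGA in 45 mM KH2PO4 (pH 8.2), 0.02% Tween-20 with compound, then 1mM L-Glutamine (stock as added) plus glutamate oxidase/HRP/Amplex red coupling mix. Fluorescence read initially and after 30 min at RT; signal change reflects glutamate formation.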
Large screens that a line does not name were inactive; ! = not confirmed by another sample. A selection: hits, their analogues and other compounds. The true share with any hit is near 3.8%. Calls follow the shape of the dose curve; as a rule, active = well fitted curve in the direction sought with a large enough effect; inconclusive = small, poorly fitted or top-dose-only effect, or another doubt; inactive = no such curve, though single readings can be large; an effect the other way counts as inactive or inconclusive.

COc1ccc(/C=C/C(=O)c2ccc(OC)cc2OC)c(OC)c1	none
O=c1oc2ccccc2nc1/C=C(\O)c1ccc(Br)cc1	Sfp inh 56µM
CCCCNC(=S)N1CCN(Cc2ccc3c(c2)OCO3)CC1	Sfp inh 14µM
CNc1sc(C(=O)c2cccs2)c(N)c1-c1nc2ccccc2s1	Sfp inh 12.6µM
C=CS(=O)(=O)c1ccc(Oc2ccc(S(=O)(=O)C=C)cc2)cc1	rTrxR1 inhibitor 5.01µM, VDR inhibitor 44.7µM, Sfp inh inconclusive
COc1ccc(C(=O)n2ncc(C#N)c2N)cc1	none
N/C(=N\OC(=O)COc1ccc2ccccc2c1)c1ccccn1	Sfp inh 89µM
O=C(NCCCN1CCCC1=O)c1ccc2c(c1)NC(=O)C(N1CCOCC1)S2 (configuration not stated)	Sfp inh 71µM
CCOc1ccccc1OCc1nn2c(COc3ccccc3)nnc2s1	VDR inhibitor 31.6µM, Sfp inh 17.8µM
CN1CCCN=C1/C=C\c1cccs1	KAT2A inh 11µM (no result: rTrxR1 inhibitor, VDR inhibitor, TrxR1 substrate)
O=C(c1ccc(S(=O)(=O)NCc2ccco2)cc1)N1CCN(c2ccc(F)cc2)CC1	none (no result: Sfp inh)
Fc1ccccc1N1CCN(c2nc3ccccc3c3nc(-c4ccccc4)nn23)CC1	none (no result: Sfp inh)
CC(C)C[C@@H](CNCC(=O)[C@H](Cc1c[nH]c2ccccc12)NC(=O)c1[nH]cnc1C(=O)N[C@H](CN)CC(C)C)NC(=O)c1nc[nH]c1C(=O)N[C@@H](CC(=O)O)C(=O)O	GLS inhibitor 8.9µM (no result: KAT2A inh, Sfp inh)
CS(=O)(=O)c1cc([N+](=O)[O-])c(Sc2nc3ccccc3[nH]2)c([N+](=O)[O-])c1	rTrxR1 inhibitor 1.26µM, VDR inhibitor 35.5µM, Sfp inh 12.6µM
Cn1c(=O)c2c(nc(NNC(=O)C(F)(F)F)n2C)n(C)c1=O	Sfp inh 0.89µM
CCOc1ccc(Nc2nc(NCC3CCCO3)c3ccccc3n2)cc1 (configuration not stated)	Sfp inh 35µM
COc1ccc(OCC(=O)c2c(O)c3ccccc3oc2=O)cc1	rTrxR1 inhibitor inconclusive, Sfp inh 20µM
CCn1c2ccccc2nc2cc3c(cc21)c(Cl)c(=O)c1ccccc13	none (no result: rTrxR1 inhibitor, VDR inhibitor, KAT2A inh, TrxR1 substrate, Sfp inh)
CCC(=O)NC(=S)NNC(=O)c1ccc(OC)cc1	rTrxR1 inhibitor inconclusive, Sfp inh 56µM
CCC1(c2ccccc2)NC(=S)N(c2ccc(C)c(C)c2)N1 (configuration not stated)	KAT2A inh inconclusive, Sfp inh 8.9µM
COc1cccc(NC(=O)C2C3C=CC4(O3)C2C(=O)N(CCN2CCCCC2)C4C(=O)NC2CCCCC2C)c1 (configuration not stated)	none
Oc1ccc(CNc2ccccc2)c2cccnc12	rTrxR1 inhibitor inconclusive, VDR inhibitor inconclusive
CCCCOc1ccc(C(=O)NNC(=S)NC(=O)CC)cc1	VDR inhibitor inconclusive
CCOc1ccc(N2C(=O)CC(S/C(N)=N/N=C/c3cccs3)C2=O)cc1 (configuration not stated)	none
Cc1cc[n+](CC(=O)c2ccc(NC(=O)c3ccccc3)cc2)c2ccccc12	none
CCCn1nnnc1SCC(=O)c1ccc(NC(C)=O)cc1	Sfp inh 79µM
CCOC(=O)C1=C(C)N(c2ccccc2)C(=O)/C1=C\c1ccc(O)c(OC)c1	rTrxR1 inhibitor inconclusive, VDR inhibitor inconclusive, KAT2A inh inconclusive, Sfp inh 6.3µM
CSc1nc2c([nH]c3ccccc32)c(=O)n1-c1ccc(F)cc1	none (no result: Sfp inh)
CCSC(=O)N=Nc1ccc(O)cc1	VDR inhibitor inconclusive (no result: KAT2A inh, Sfp inh)
CCCCC1=CC2=C(c3ccco3)C(=O)C(C)(OC(=O)c3ccc(OC)cc3)C(=O)C2=CN1CCc1ccccn1 (configuration not stated)	rTrxR1 inhibitor inconclusive, VDR inhibitor inconclusive, Sfp inh 56.2µM!
CCOC(=O)N1CCC(NC(=O)c2cnn3c2NC(c2ccco2)CC3C(F)(F)F)CC1 (configuration not stated)	rTrxR1 inhibitor inconclusive, Sfp inh 56µM (no result: KAT2A inh)
O=[N+]([O-])c1ccc(NC(=S)NCCc2ccccc2)cc1	none
CSC1=C(C#N)C(c2cccs2)CC(=O)N1C (configuration not stated)	none (no result: rTrxR1 inhibitor, VDR inhibitor, TrxR1 substrate, GLS inhibitor)
CCOC(=O)c1ccc(N2C(=O)CC(N3CCC(C(N)=O)(N4CCCCC4)CC3)C2=O)cc1 (configuration not stated)	none
Cc1ccccc1NC(=O)CC1SC(=O)N(c2ccccc2)C1=O (configuration not stated)	rTrxR1 inhibitor inconclusive, Sfp inh inconclusive
CC(=O)Nc1ccc(-c2sc(Nc3ccccc3)n[n+]2C)cc1	none
C/C(CC(=O)Nc1ccc(N(C)C)cc1)=N\NC(=O)c1cnccn1	rTrxR1 inhibitor inconclusive, Sfp inh 56.2µM
COc1cc2nc3c(c([Si](C)(C)C(C)(C)C)c2cc1OC)Cn1c-3cccc1=O	Sfp inh 79µM (no result: rTrxR1 inhibitor, VDR inhibitor, KAT2A inh, TrxR1 substrate, GLS inhibitor)
CC[C@@H](C)[C@H](NC(=O)OC(C)(C)C)c1nnc(S(=O)(=O)Cc2cc(C)ccc2C)o1	rTrxR1 inhibitor 1.12µM, VDR inhibitor 11.2µM, Sfp inh inconclusive
S=c1[nH]nc(C2CCCCC2)n1/N=C/c1ccccc1Cl	Sfp inh 63.1µM
COc1ccc(C(=O)NCCc2nc3cc([N+](=O)[O-])ccc3n2C)cc1	none
Cc1[nH]c2ccc(C(=O)NCCCN(C)C3CCCCC3)cc2c1C	none
COc1ccc(NC(=O)c2cc3c(COC(C)=O)cnc(C)c3oc2=Nc2cccc(C(=O)O)c2)c(OC)c1	GLS inhibitor 10µM
COc1ccccc1NC(=O)c1cc2cc(Br)ccc2oc1=N	VDR inhibitor 89µM, Sfp inh inconclusive
CCCS(=O)(=O)c1ncc(Cl)c(C(=O)Nc2ccc(S(=O)(=O)Nc3ncccn3)cc2)n1	rTrxR1 inhibitor 45µM, VDR inhibitor 22µM
CS(=O)(=O)/C(C#N)=C\c1cnc(S(=O)(=O)c2ccccc2)s1	Sfp inh 3.55µM (no result: rTrxR1 inhibitor, VDR inhibitor, TrxR1 substrate, GLS inhibitor)
CCOc1ccc(C(=O)NC2CCN(C(=S)NCc3ccco3)CC2)cc1	Sfp inh 7.1µM
CC1CCN(c2nc(NCc3ccco3)nc(N)c2[N+](=O)[O-])CC1	none
C[C@H]1CN([C@@H](C)CO)C(=O)c2cc(Br)cnc2O[C@H]1CN(C)C(=O)c1cnccn1	none (no result: rTrxR1 inhibitor, VDR inhibitor, KAT2A inh, TrxR1 substrate, Sfp inh)
O=[N+]([O-])c1cccc(-c2cn3nc(-c4ccccc4)c(-c4ccccc4)nc3n2)c1	none
C[C@@H]1CN([C@H](C)CO)S(=O)(=O)c2ccc(Br)cc2O[C@@H]1CN(C)C(=O)CN1CCOCC1	none (no result: rTrxR1 inhibitor, VDR inhibitor, KAT2A inh, TrxR1 substrate, Sfp inh)
COc1cc(C(=O)Nc2ccc3c(c2)Cc2ccccc2-3)cc(OC)c1OC	none
O=C(COc1ccc(Cl)cc1Cl)NCCN1CCCCC1	none (no result: rTrxR1 inhibitor, VDR inhibitor, KAT2A inh, TrxR1 substrate, Sfp inh)
O=C(Nc1ccncc1)c1ccc(NS(=O)(=O)c2ccc3[nH]c(=O)[nH]c3c2)cc1	none
CCCOC(=O)/C(=C\c1ccc([N+](=O)[O-])o1)NC(=O)c1ccccc1	none
COc1ccc(NC(=O)c2c(NCc3ccc(C)o3)sc3c2CCCCC3)c(OC)c1	rTrxR1 inhibitor 20µM (no result: Sfp inh)
CCOC(=O)C1=C(C)NC(=O)NC1c1ccc(OCC(=O)Nc2ccccc2)c(OC)c1 (configuration not stated)	none
COc1ccc(N/N=C(/C(N)=O)C2=NC(C)(C)Cc3ccccc32)cc1	Sfp inh 28.2µM

Screens: PubChem, National Center for Advancing Translational Sciences (NCATS)
